Experiment [1] is described as follows: qHTS to identify inhibitors of the type 1 interferon - major histocompatibility complex class I in skeletal muscle: primary screen against the NCATS Pharmaceutical Collection (AID 1347407).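 Note: luminescence of HiBiT knocked into endogenous HLA-B as interferon-induced MHC class I level.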 Summed up: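 Immortalized human myoblasts (C25cl48) with HiBiT knocked into endogenous HLA-B*08:01 were stimulated with 4 ng/ml IFN-beta and treated with compounds (8-point, 1:5, top 46 uM final) for 24 h at 37 C; HiBiT lytic luminescence read.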

Experiment [2] has as its target Protein phosphatase 1D (Homo sapiens) (UniProt O15297). As to the kind of experiment: RapidFire Mass Spectrometry qHTS Assay for Modulators of WT P53-Induced Phosphatase 1 (WIP1) (AID 1347424).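 Note: amount of dephosphorylated VEPPL-S-QETFS peptide product formed by WIP1; series mostly up to about 63 µM.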 Summed up:
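RapidFire mass spectrometry measured dephosphorylated peptide after 5 min room-temperature reaction of 2 uM VEPPL-pS-QETFS with 10 nM WIP1 (50 mM Tris-HCl pH 7.5, 30 mM MgCl2, 0.1 mM EGTA, BSA), following 1 hr compound preincubation; 1 uM isotope-labelled product standard.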
For orientation: In qHTS, concentration-response curves come from the screen itself.

The target is the same in experiment [3]. As to the kind of experiment: Rhodamine-PBP qHTS Assay for Modulators of WT P53-Induced Phosphatase 1 (WIP1) (AID 1347425). Summed up: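 5 nM WIP1 + 10 uM Rh-PBP, 50 mM Tris pH 7.5, 30 mM MgCl2, 1 mM TCEP, 0.1 mM EGTA, BSA; cpds pinned, 1 hr RT; + 10 uM phosphopeptide; fluorescence 1-min reads x 11 min; delta = f1 - f0.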
Experiment [4] is described as follows: Primary qHTS for inhibitors of La Crosse Virus (LACV) - induced cell death in SH-SY5Y cells (AID 1508616).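 Note: top concentration of the series differs between compounds; higher means more rescue of cells from virus-induced death.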 Summed up: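 Cytopathicity rescue screen: compounds pinned onto SH-SY5Y cells, which are then infected with LACV (MOI 0.01) and held 6 days at 37C. Percent activity is scaled between infected DMSO control and uninfected DMSO control.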
Experiment [5] addresses Calcium and integrin-binding protein 1 (Homo sapiens) (UniProt Q99828). The experiment is described as follows: Primary qHTS for Identification of Calcium Integrin Binding Protein 1 (CIB1) Competitor (AID 1508620). Note: potency is the fitted concentration of half-maximal effect. Summed up: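 CIB1-GST (1 uM final) and compound incubated 15 min at room temperature before adding FITC-alphaIIb peptide tracer (100 nM final). Competition for binding read by fluorescence polarization (ex 480, em 540) after another 15 min at room temperature.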

Experiment [6] in a line: Primary qHTS for Huh7 cytotoxicity: counterscreen for inhibitors of MERS-S pseudotyped particle cell entry (AID 1479147; calls by dose curve).
The nature of experiment [7]: Primary qHTS for inhibitors of MERS-S pseudo-typed particle cell entry (AID 1479149; calls by dose curve; note: nearly all actives have a fitted effect of over 60% in size; note: potency is the fitted concentration of half-maximal effect).
The nature of experiment [8]: Primary qHTS for inhibitors of SARS-S pseudo-typed particle cell entry (AID 1479145; calls by dose curve; note: series mostly up to about 57 µM; nearly all actives have a fitted effect of over 45% in size).
The nature of experiment [9]: Primary qHTS for Vero E6 cytotoxicity: counterscreen for inhibitors of SARS-S pseudo-typed particle cell entry (AID 1479150; calls by dose curve).

Inconclusive results are not listed. Activity calls are given as the source filed them. Unless noted, calls come from the whole dose curve; as a rule, active = well fitted curve in the direction sought with a large enough effect; inconclusive = small, poorly fitted or top-dose-only effect, or another doubt; inactive = no such curve, though single readings can be large; an effect the other way counts as inactive or inconclusive.

Data on eight molecules can be found in PubChem BioAssay (NCATS).

Sequence of Protein phosphatase 1D (Homo sapiens) (O15297 whole entry, looked up): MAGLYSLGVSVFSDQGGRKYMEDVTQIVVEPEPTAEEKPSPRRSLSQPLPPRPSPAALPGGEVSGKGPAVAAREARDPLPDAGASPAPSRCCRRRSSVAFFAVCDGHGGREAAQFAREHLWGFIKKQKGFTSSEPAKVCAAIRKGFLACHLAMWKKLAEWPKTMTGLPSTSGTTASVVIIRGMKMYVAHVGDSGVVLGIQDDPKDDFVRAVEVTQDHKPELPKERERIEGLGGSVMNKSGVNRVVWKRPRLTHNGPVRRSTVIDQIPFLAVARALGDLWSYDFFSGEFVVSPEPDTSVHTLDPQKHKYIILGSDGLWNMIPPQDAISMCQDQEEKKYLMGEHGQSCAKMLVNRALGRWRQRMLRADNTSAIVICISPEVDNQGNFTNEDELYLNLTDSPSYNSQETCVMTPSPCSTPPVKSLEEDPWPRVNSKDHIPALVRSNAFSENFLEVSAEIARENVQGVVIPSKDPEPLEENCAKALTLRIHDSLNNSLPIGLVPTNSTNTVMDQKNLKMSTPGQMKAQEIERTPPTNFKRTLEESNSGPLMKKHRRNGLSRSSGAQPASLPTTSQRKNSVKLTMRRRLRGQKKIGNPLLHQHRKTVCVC
Sequence of Calcium and integrin-binding protein 1 (Homo sapiens) (Q99828 whole entry, looked up): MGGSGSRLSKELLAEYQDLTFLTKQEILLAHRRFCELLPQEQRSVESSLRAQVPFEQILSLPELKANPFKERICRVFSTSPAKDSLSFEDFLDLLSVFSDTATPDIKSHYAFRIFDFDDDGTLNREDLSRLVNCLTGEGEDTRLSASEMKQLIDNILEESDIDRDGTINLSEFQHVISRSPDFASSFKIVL

On to `O=C(CCCCl)c1ccc(F)cc1`, for which the Potency entry in [1], in experiment [2] and in experiment [5] was “inactive” each time. Moreover, the molecule was classed as inactive in experiment [3] and in experiment [4].

For the molecule `O=C(CBr)Nc1ccc(Cl)cc1C(=O)c1ccccc1F`, the Potency result in experiment [1], in experiment [2] and in experiment [5] was “inactive” each time. Besides, in experiment [3], the outcome was inactive.

With `CC(=O)OC1(c2ccccc2)CCN(CCc2ccccc2)CC1`, the Potency result in experiment [1], in experiment [2] and in experiment [5] was “inactive” throughout. The result in [3] was inactive.

As for `CCCCCCCCCCCC[N+](C)(C)CCOc1ccccc1`, the Potency entry in [2] and in [6] was “inactive” throughout. In [3], the call was inactive. For the same molecule, the Potency in experiment [7] was 22.4 µM (active).

`CCCC(C)C1(CC)C(=O)N=C(S)NC1=O` (configuration not stated): the Potency result in experiment [1], in experiment [2] and in experiment [5] was “inactive” each time. For the same molecule, the molecule was classed as inactive in experiment [3].

For the molecule `CC[C@]1(O)CC[C@H]2[C@@H]3CCC4=CCCC[C@@H]4[C@H]3CC[C@@]21C`, the Potency entry in experiment [2], in [8], in experiment [6], in experiment [7] and in experiment [9] was “inactive” each time. The call in experiment [3] and in experiment [4] was inactive. In experiment [5], the Potency was 31.6 µM (active).

In the case of `CC(C)NCC(O)c1ccc(N)c(C#N)c1` (configuration not stated), the Potency result in [1], in experiment [2] and in experiment [5] was “inactive” in each case. In addition, the result in experiment [3] was inactive.

In the case of `CCO[C@H]1O[C@@H]2OC3(C)CC[C@H]4[C@H](C)CC[C@@H]([C@H]1C)[C@@]24OO3`, the Potency result in experiment [1], in [2] and in [5] was “inactive” each time. Besides, the result in [3] was inactive.
